# Reference: PubChem BioAssay AID1159580 (chemical genetic matrix, 2015)
# In all, about 5,500 compounds went through this assay and about 2,000 (36%) were called active. Roughly 18% stayed inconclusive and do not appear here. This is one part of the list. A number with no mark means an inactive call. Cut-off read from the data, not from the text of the source: active = normalized growth mostly below about 0.91 (no sharp cut-off); inconclusive = no clear call, values can overlap the other calls; inactive = mostly above about 0.92.
# Experiment: chemical genetic growth profiling, strain panel (AID 1159580);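 note: tested at 20 µM; growth read once vehicle control cultures reached saturation at 30 °C; 1 = growth at the plate median or of vehicle wells; lower values mean less growth of the strain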
# Settings: growth OD
structure (smiles),measurement,setting,value
CC(=O)Oc1cc(-c2coc3cc(OC(C)=O)c(OC(C)=O)c(OC(C)=O)c3c2=O)cc(OC(C)=O)c1OC(C)=O,normalized growth,"S. cerevisiae deletion strains, locus YKL009W, strain mrt4, hits give low values",1.05
same,normalized growth,"S. cerevisiae deletion strains, locus YKL068W, hits give low values",1.01
same,normalized growth,"S. cerevisiae deletion strains, locus YKL085W, strain MDH1 (second series), hits give low values",1.01
same,normalized growth,"S. cerevisiae deletion strains, locus YKL085W, strain MDH1, hits give low values",1.01
same,normalized growth,"S. cerevisiae deletion strains, locus YKL160W, strain elf1, hits give low values",0.926
same,normalized growth,"S. cerevisiae deletion strains, locus YKL190W, strain CNB1, hits give low values",0.888 (active)
same,normalized growth,"S. cerevisiae deletion strains, locus YKR001C, strain vps1, hits give low values",0.962
same,normalized growth,"S. cerevisiae deletion strains, locus YKR026C, strain gcn3, hits give low values",0.979
same,normalized growth,"S. cerevisiae deletion strains, locus YKR091W, strain srl3, hits give low values",0.985
same,normalized growth,"S. cerevisiae deletion strains, locus YLL001W, strain dnm1, hits give low values",0.918
same,normalized growth,"S. cerevisiae deletion strains, locus YLL026W, hits give low values",0.966
same,normalized growth,"S. cerevisiae deletion strains, locus YLL041C, strain sdh2, hits give low values",0.967
same,normalized growth,"S. cerevisiae deletion strains, locus YLR027C, strain aat2, hits give low values",0.964
same,normalized growth,"S. cerevisiae deletion strains, locus YLR039C, strain RIC1, hits give low values",0.635 (active)
same,normalized growth,"S. cerevisiae deletion strains, locus YLR058C, strain SHM2, hits give low values",0.272 (active)
same,normalized growth,"S. cerevisiae deletion strains, locus YLR102C, strain apc9, hits give low values",1.03
same,normalized growth,"S. cerevisiae deletion strains, locus YLR113W, strain HOG1, hits give low values",1.11
same,normalized growth,"S. cerevisiae deletion strains, locus YLR221C, strain rsa3, hits give low values",0.911
same,normalized growth,"S. cerevisiae deletion strains, locus YLR258W, strain gsy2, hits give low values",0.963
same,normalized growth,"S. cerevisiae deletion strains, locus YLR262C, strain YPT6 (second series), hits give low values",0.887
same,normalized growth,"S. cerevisiae deletion strains, locus YLR262C, strain YPT6, hits give low values",0.89
same,normalized growth,"S. cerevisiae deletion strains, locus YLR268W, strain sec22, hits give low values",0.889
same,normalized growth,"S. cerevisiae deletion strains, locus YLR320W, strain mms22, hits give low values",0.9
same,normalized growth,"S. cerevisiae deletion strains, locus YLR342W, strain FKS1 (second series), hits give low values",0.659 (active)
same,normalized growth,"S. cerevisiae deletion strains, locus YLR342W, strain FKS1, hits give low values",0.904 (active)
same,normalized growth,"S. cerevisiae deletion strains, locus YLR357W, strain rsc2, hits give low values",0.77 (active)
same,normalized growth,"S. cerevisiae deletion strains, locus YLR370C, strain arc18, hits give low values",0.909 (active)
same,normalized growth,"S. cerevisiae deletion strains, locus YLR371W, strain rom2, hits give low values",0.801 (active)
same,normalized growth,"S. cerevisiae deletion strains, locus YLR384C, strain iki3, hits give low values",0.965
same,normalized growth,"S. cerevisiae deletion strains, locus YLR418C, strain cdc73, hits give low values",0.782 (active)
same,normalized growth,"S. cerevisiae deletion strains, locus YML016C, strain PPZ1, hits give low values",0.71 (active)
same,normalized growth,"S. cerevisiae deletion strains, locus YML032C, strain rad52, hits give low values",0.83 (active)
same,normalized growth,"S. cerevisiae deletion strains, locus YML120C, strain ndi1, hits give low values",0.898 (active)
same,normalized growth,"S. cerevisiae deletion strains, locus YML124C, strain tub3, hits give low values",1
same,normalized growth,"S. cerevisiae deletion strains, locus YMR058W, strain fet3, hits give low values",0.698 (active)
same,normalized growth,"S. cerevisiae deletion strains, locus YMR078C, strain ctf18, hits give low values",1.01
same,normalized growth,"S. cerevisiae deletion strains, locus YMR125W, strain sto1, hits give low values",1.03
same,normalized growth,"S. cerevisiae deletion strains, locus YMR129W, hits give low values",0.98
same,normalized growth,"S. cerevisiae deletion strains, locus YMR205C, strain PFK2, hits give low values",0.896
same,normalized growth,"S. cerevisiae deletion strains, locus YMR223W, strain ubp8, hits give low values",0.938
same,normalized growth,"S. cerevisiae deletion strains, locus YMR231W, strain pep5, hits give low values",0.924 (active)
same,normalized growth,"S. cerevisiae deletion strains, locus YMR263W, strain SAP30, hits give low values",0.734 (active)
same,normalized growth,"S. cerevisiae deletion strains, locus YMR307W, strain GAS1, hits give low values",0.67
same,normalized growth,"S. cerevisiae deletion strains, locus YNL067W, strain RPL9B, hits give low values",0.848 (active)
same,normalized growth,"S. cerevisiae deletion strains, locus YNL071W, strain lat1, hits give low values",0.979
same,normalized growth,"S. cerevisiae deletion strains, locus YNL183C, strain NPR1, hits give low values",0.988
same,normalized growth,"S. cerevisiae deletion strains, locus YNL209W, strain ssb2, hits give low values",0.785 (active)
same,normalized growth,"S. cerevisiae deletion strains, locus YNL233W, strain BNI4, hits give low values",0.824 (active)
same,normalized growth,"S. cerevisiae deletion strains, locus YNL248C, strain rpa49, hits give low values",0.945
same,normalized growth,"S. cerevisiae deletion strains, locus YNL250W, strain rad50, hits give low values",1.06
same,normalized growth,"S. cerevisiae deletion strains, locus YNL271C, strain bni1, hits give low values",1.01
same,normalized growth,"S. cerevisiae deletion strains, locus YNL298W, strain CLA4, hits give low values",0.998
same,normalized growth,"S. cerevisiae deletion strains, locus YNL307C, strain MCK1, hits give low values",1.02
same,normalized growth,"S. cerevisiae deletion strains, locus YNL322C, strain KRE1 (second series), hits give low values",0.972
same,normalized growth,"S. cerevisiae deletion strains, locus YNL322C, strain KRE1, hits give low values",0.767 (active)
same,normalized growth,"S. cerevisiae deletion strains, locus YNR049C, strain mso1, hits give low values",0.979
same,normalized growth,"S. cerevisiae deletion strains, locus YNR052C, strain pop2, hits give low values",0.658 (active)
same,normalized growth,"S. cerevisiae deletion strains, locus YOL012C, strain htz1",0.316
same,normalized growth,"S. cerevisiae deletion strains, locus YOL147C, strain pex11, hits give low values",0.694 (active)
same,normalized growth,"S. cerevisiae deletion strains, locus YOR001W, strain rrp6, hits give low values",0.859 (active)
same,normalized growth,"S. cerevisiae deletion strains, locus YOR061W, strain CKA2, hits give low values",0.887 (active)
same,normalized growth,"S. cerevisiae deletion strains, locus YOR069W, strain VPS5, hits give low values",0.904 (active)
same,normalized growth,"S. cerevisiae deletion strains, locus YOR070C, strain gyp1, hits give low values",0.937
same,normalized growth,"S. cerevisiae deletion strains, locus YOR080W, strain dia2, hits give low values",0.899 (active)
same,normalized growth,"S. cerevisiae deletion strains, locus YOR083W, strain WHI5, hits give low values",0.908
same,normalized growth,"S. cerevisiae deletion strains, locus YOR106W, strain vam3, hits give low values",0.778 (active)
same,normalized growth,"S. cerevisiae deletion strains, locus YOR136W, strain idh2, hits give low values",1
same,normalized growth,"S. cerevisiae deletion strains, locus YOR144C, strain elg1, hits give low values",0.797 (active)
same,normalized growth,"S. cerevisiae deletion strains, locus YOR184W, strain ser1, hits give low values",0.905
same,normalized growth,"S. cerevisiae deletion strains, locus YOR231W, strain MKK1, hits give low values",1.05
same,normalized growth,"S. cerevisiae deletion strains, locus YOR265W, strain rbl2, hits give low values",0.946
same,normalized growth,"S. cerevisiae deletion strains, locus YOR270C, strain vph1, hits give low values",0.564 (active)
same,normalized growth,"S. cerevisiae deletion strains, locus YOR290C, strain snf2, hits give low values",0.322 (active)
same,normalized growth,"S. cerevisiae deletion strains, locus YOR316C, strain cot1, hits give low values",1.02
same,normalized growth,"S. cerevisiae deletion strains, locus YPL051W, strain arl3, hits give low values",0.847 (active)
same,normalized growth,"S. cerevisiae deletion strains, locus YPL055C, strain LGE1, hits give low values",0.751 (active)
same,normalized growth,"S. cerevisiae deletion strains, locus YPL078C, strain atp4, hits give low values",0.772 (active)
same,normalized growth,"S. cerevisiae deletion strains, locus YPL106C, strain sse1, hits give low values",0.869
same,normalized growth,"S. cerevisiae deletion strains, locus YPL240C, strain hsp82, hits give low values",0.961
same,normalized growth,"S. cerevisiae deletion strains, locus YPL256C, strain CLN2, hits give low values",1.12
same,normalized growth,"S. cerevisiae deletion strains, locus YPR119W, strain clb2, hits give low values",1.03
same,normalized growth,"S. cerevisiae deletion strains, locus YPR141C, strain kar3, hits give low values",1.03
same,normalized growth,"S. cerevisiae deletion strains, locus YPR163C, strain tif3, hits give low values",0.989
same,normalized growth,"S. cerevisiae deletion strains, locus YPR167C, strain met16, hits give low values",0.953
same,normalized growth,"S. cerevisiae deletion strains, strain wtn01, hits give low values",0.882 (active)
same,normalized growth,"S. cerevisiae strains, strain wild type, hits give low values",0.75 (active)
